# In the library only some 3.3% were active in any assay of this set; here they are far more common.
# Rpn11 inh: blocks the human proteasome subunit Rpn11; O00487; inhibition, % at 20 µM; 0.59% of 360,000 active; human 26S proteasome, Ub4-pepOG fluorescence polarization; 20S core pre-blocked with epoxomicin;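 active means inhibition at 20 µM, scaled to each plate's controls, above about 33%, limit read from the data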
# PHOSPHO1 inh: PHOSPHO1 (human) inhibition. recombinant PHOSPHO1, absorbance phosphatase assay. inhibition, % at 13.3 µM. 1.1% of 290,000 active. AID 1565; in the data active means inhibition above about 60%
# Fh CTSL1 inh: blocks F. hepatica cathepsin L1 in PFM18AAP counter-screen; AID 1906; recombinant F. hepatica cathepsin L1, Z-Leu-Arg-MCA fluorescence; 0.49% of 300,000 active; inhibition, % at 5.96 µM;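 active means inhibition above the mean of all tested compounds plus 3 SD, set per screening campaign, cut at about 17% in these data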
# NRP1-CendR mod: alters CendR peptide binding to human NRP-1. O14786. FAM-RPARPAR peptide binding to NRP-1, fluorescence polarization. inhibition, % at 25 µM. 0.85% of 360,000 active. AID 602438;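 active means inhibition or corrected inhibition above about 18%, plus a signal ratio from 0.5 to 1.5, limit read from the data, passing the limit was not always enough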
# TPT1 inhibitor: inhibitors of Candida albicans tRNA 2'-phosphotransferase TPT1. recombinant caTPT1, FP RNA substrate dephosphorylation. inhibition, % at 5 µM. 0.81% of 300,000 active;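 active means inhibition above the mean of all tested compounds plus 3 SD, set per screening campaign, cut at about 24% in these data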
# HNF4A DNA FP: change in binding of human HNF4 alpha to DNA | activity change, % at 10 µM | P41235 | AID 1224865 | 0.3% of 360,000 active | HNF4a-FITC DNA binding, fluorescence polarization, 1 h; in the data active means activity change above about 30%, passing the limit was not always enough
# Target sequence (P41235 whole entry, looked up): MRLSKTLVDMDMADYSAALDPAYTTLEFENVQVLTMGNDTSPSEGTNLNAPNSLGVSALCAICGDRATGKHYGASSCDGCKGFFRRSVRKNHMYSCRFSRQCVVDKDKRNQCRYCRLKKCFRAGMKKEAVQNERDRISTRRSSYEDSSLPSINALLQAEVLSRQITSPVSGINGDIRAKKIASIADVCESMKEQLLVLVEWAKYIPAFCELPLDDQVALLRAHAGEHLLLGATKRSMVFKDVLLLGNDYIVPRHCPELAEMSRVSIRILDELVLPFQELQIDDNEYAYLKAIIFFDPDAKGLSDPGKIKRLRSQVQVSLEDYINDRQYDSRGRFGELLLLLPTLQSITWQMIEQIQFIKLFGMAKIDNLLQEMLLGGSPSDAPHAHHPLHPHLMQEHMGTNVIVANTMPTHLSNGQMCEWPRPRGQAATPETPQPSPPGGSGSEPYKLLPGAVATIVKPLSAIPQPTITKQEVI
# caTPT1 confirm: TPT1 (C. albicans) inhibition, confirmation; AID 2149; shares compounds with TPT1 inhibitor; 74% of 2,400 active; inhibition, % at 5 µM; recombinant caTPT1, fluorescence polarization, RNase T1 coupled;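 active means inhibition above the primary screen limit, the mean inhibition of all tested compounds plus 3 SD, cut at about 25% in these data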
# RNase T1 inh: counter-screen for TPT1 inhibitors: inhibitors of Aspergillus oryzae RNase T1; shares compounds with TPT1 inhibitor; RNase T1 cleavage, fluorescence polarization, 1536-well; inhibition, % at 5 µM; 83% of 2,400 active; AID 2153;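 active means inhibition above the solvent-only control well mean plus 3 SD, limit set per screening run, cut at about 23% in these data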;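 further: inhibitors block cleavage so intact labeled substrate keeps polarization high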
# Target sequence (P00651 whole entry, looked up): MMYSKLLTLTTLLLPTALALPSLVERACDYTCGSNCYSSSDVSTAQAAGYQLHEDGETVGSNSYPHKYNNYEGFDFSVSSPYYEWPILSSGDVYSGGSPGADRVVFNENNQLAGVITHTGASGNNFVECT
# Rpn11 confirm: Rpn11 inhibition confirmation, single concentration; shares compounds with Rpn11 inh; purified human 26S proteasome, Ub4-pepOG fluorescence polarization; proteasome pretreated with epoxomicin; inhibition, % at 20 µM; 29% of 1,900 active; AID 602318
# MMP-2 inh: counter-screen for RPN11 inhibitors: inhibition of human MMP-2. recombinant MMP-2, FRET peptide cleavage fluorescence. 4% of 1,900 active. inhibition, % at 20 µM. shares compounds with Rpn11 inh. AID 602330;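 further: human MMP-2 activated beforehand with APMA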
# Thrombin inh: thrombin (bovine) inhibition counter-screen; shares compounds with Rpn11 inh; inhibition, % at 20 µM; bovine thrombin cleavage of Ub4-pepOG, fluorescence polarization; 13% of 1,900 active;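 active means mean inhibition at least 40% at 20 µM, or signal 3 deviations below plate average, so some actives read negative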
# Hits are given with their value; i = inactive; nt = no result given; + = active, no number. Unless noted, no stated cut-off is given here; in the data, active means inhibition above about 40%; inactive means the rest.
SMILES,Rpn11 inh,PHOSPHO1 inh,Fh CTSL1 inh,NRP1-CendR mod,TPT1 inhibitor,HNF4A DNA FP,caTPT1 confirm,RNase T1 inh,Rpn11 confirm,MMP-2 inh,Thrombin inh
CS(=O)(=O)N1CC2CCCN2c2ccc(C(F)(F)F)cc21 (centres undefined),i,i,i,i,i,i,nt,nt,nt,nt,nt
C(=N\n1cnnc1)/c1ccc(N2CCOCC2)cc1,i,i,i,i,i,i,nt,nt,nt,nt,nt
CCN(CC)S(=O)(=O)c1ccc(N2CCCC2)c(NC(=O)CSCc2c(C)noc2C)c1,i,nt,nt,i,nt,i,nt,nt,nt,nt,nt
COc1cc(/C=C2/CCC/C(=C\c3cc(O)c(OC)c(Cl)c3)C2=O)cc(Cl)c1O,63.8,i,i,i,36.4,i,i,23.2,i,46.9,i
Oc1ccc(N=Nc2nc(-c3ccccc3)c(-c3ccccc3)[nH]2)cc1,55.2,i,i,i,31.0,i,42.4,55.2,i,i,i
COc1cc([N+](=O)[O-])cc(/C=N/NC(=O)c2cncc(Br)c2)c1O,60.1,i,i,i,42.4,i,43.4,59.4,48.6,i,i
CC(/C=C/c1ccccc1)=N\NC(=O)c1cc(C)[nH]n1,i,i,i,i,i,i,nt,nt,nt,nt,nt
CCOC(=O)c1c(C)oc2c1c(C=NC1CCS(=O)(=O)C1)c(O)c1ccccc12 (centres undefined),i,i,i,i,i,i,nt,nt,nt,nt,nt
Cc1ccc(-c2[nH][nH]c(=O)c(=O)c2N=Nc2ccccc2)cc1,i,i,i,i,i,i,nt,nt,nt,nt,nt
COc1ccc(C(=O)NCc2n[nH]c(=S)n2-c2ccccc2)cc1OC,i,i,i,i,i,i,nt,nt,nt,nt,nt
NC(=O)CC(NC(=O)Cc1cccc2ccccc12)c1ccc(NC2CCN(Cc3ccccc3)CC2)c([N+](=O)[O-])c1 (centres undefined),41.8,i,i,i,25.7,i,28.9,40.5,i,i,i
COc1ccc([C@H]2C[C@@H](O)[C@H](n3cc(COC(=O)c4ccccc4)nn3)CN2C(=O)C2CCCCC2)cc1,i,nt,nt,i,nt,i,nt,nt,nt,nt,nt
COc1cc([N+](=O)[O-])cc(/C=N/NC(=O)c2cc(-c3ccccc3)nc3ccccc23)c1O,89.4,i,i,i,41.1,i,29.1,44.5,68.0,i,i
COc1cc(/C=C2\CC/C(=C\c3cc(OC)c(O)c(OC)c3)C2=O)cc(OC)c1O,111.9,i,i,i,91.0,i,95.0,100.6,88.6,i,80.5
COC(=O)/C=c1/s/c(=C(\C#N)C(=O)NCc2ccco2)n(-c2ccc(C)cc2)c1=O,56.6,i,i,i,82.2,i,i,27.3,i,i,i
COc1ccc(NC2=Nc3cccc4cccc2c34)cc1,49.9,i,i,i,26.2,i,37.2,48.5,i,i,i
COC(=O)CNc1nc(OC)nc(N(C)C)n1,i,i,i,i,i,i,nt,nt,nt,nt,nt
Cc1[nH]c2ccccc2c1/C=N/Nc1ccc([N+](=O)[O-])cc1,119.2,i,i,i,94.6,67.8,100.0,101.9,83.4,i,81.1
O=C(N/N=C/C=C/c1ccc([N+](=O)[O-])cc1)c1cccs1,+,i,i,i,43.8,55.9,30.0,45.8,113.3,45.0,40.7
Oc1c(C=C2N=c3ccccc3=N2)sc(=S)n1-c1ccc2ccccc2c1,i,i,i,i,i,i,nt,nt,nt,nt,nt
Cc1cccc(-n2c(-c3ccoc3C)n[nH]c2=S)c1,i,i,i,i,i,i,nt,nt,nt,nt,nt
COc1cccc2cc(C(C)N(CCCN3CCOCC3)C(=S)Nc3cc(C)cc(C)c3)oc12 (centres undefined),i,i,i,i,i,i,nt,nt,nt,nt,nt
COc1cc(/C=N/NC(=O)c2cncc(Br)c2)cc([N+](=O)[O-])c1O,68.4,i,i,i,44.4,i,49.5,63.6,i,i,i
COCCCn1c(=O)/c(=C\c2ccccc2OC(C)C)s/c1=C(/C#N)C(=O)Nc1ccc(C(=O)O)cc1,99.3,i,i,i,38.7,i,i,58.3,i,i,+
CCN1/C(=C\C=C2\C(=O)N(C)C(=S)N2C)Sc2ccccc21,55.0,i,i,i,46.9,i,60.0,72.5,i,i,i
SMILES,Rpn11 inh,PHOSPHO1 inh,Fh CTSL1 inh,NRP1-CendR mod,TPT1 inhibitor,HNF4A DNA FP,caTPT1 confirm,RNase T1 inh,Rpn11 confirm,MMP-2 inh,Thrombin inh
O=[N+]([O-])c1ccc(Cc2ccc([N+](=O)[O-])cc2)cc1,i,nt,nt,i,nt,i,nt,nt,nt,nt,nt
Cc1cc(/C=C2\SC(=S)NC2=O)c(C)n1-c1ccccc1,109.1,i,i,i,72.6,74.9,69.1,83.2,76.6,i,59.7
Cc1c(C(=O)N/N=C/c2ccc(O)c(Br)c2)sc(N)c1C#N,58.2,i,i,i,27.1,i,i,23.8,54.4,i,41.0
O=C(O)CCCN1C(=O)/C(=C/c2ccc(-c3nc4ccccc4s3)o2)SC1=S,184.6,69.3,i,i,48.0,50.8,95.3,102.8,43.7,i,i
COc1ccc(C2CC(c3ccccc3)=NN2c2ccc(N)cc2)cc1 (centres undefined),48.2,i,i,i,28.7,i,38.0,50.5,i,i,i
Cc1ccc(NS(=O)(=O)c2cc([N+](=O)[O-])ccc2N/N=C/c2sc(N3CCOCC3)nc2-c2ccccc2)c(C)c1,43.6,i,i,i,56.1,i,55.3,73.0,i,i,i
Cc1ccc(-c2nnc(Cc3ccc([N+](=O)[O-])cc3)o2)cc1,i,i,i,i,i,i,nt,nt,nt,nt,nt
CC(C)c1ccc(N=C2NN=C(c3cccs3)CS2)cc1,79.6,i,i,i,40.2,i,42.1,50.2,i,i,i
CC(=O)N(C)c1ccc(NS(=O)(=O)c2cc(Cl)ccc2Cl)cc1,i,i,i,i,i,i,nt,nt,nt,nt,nt
Cc1[nH]nc2c1C(c1ccco1)C(C#N)=C(N)O2 (centres undefined),i,i,i,i,i,i,nt,nt,nt,nt,nt
Cc1cc(/C=C2\SC(=S)NC2=O)cc(C)c1O,124.4,i,i,i,35.5,34.5,i,i,i,i,i
Nc1c(C(=O)N/N=C/c2cccnc2)oc2nc(-c3ccccc3)cc(-c3ccco3)c12,62.1,i,i,i,57.8,i,100.4,102.6,i,i,+
O=[N+]([O-])c1ccc(/C=N/Nc2ccc3ccccc3c2)o1,41.2,i,i,i,32.3,i,39.1,46.7,i,i,i
Cc1ccc(NC(=O)Cn2c(=O)cnc3ccccc32)cc1S(=O)(=O)N1CCCCC1,i,nt,nt,i,nt,i,nt,nt,nt,nt,nt
